Experimental data taken from PubChem BioAssay AID1159580 (chemical genetic matrix, 2015).
Where “and” joins values, the source holds several entries; their conditions need not be identical. Equal entries are not always repeated. Hit rate of the full screen: of about 5,500 compounds, about 2,000 (36%) were called active. About 18% were inconclusive and are not listed. No stated cut-off is given here; in the data, active means normalized growth mostly below about 0.91 (no sharp cut-off); inconclusive means no clear call, values can overlap the other calls; inactive means mostly above about 0.92. The list shows a part of the results.

Experiment: chemical genetic growth profiling, strain panel (AID 1159580);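 further: tested at 20 µM; growth read once vehicle control cultures reached saturation at 30 °C; 1 = growth at the plate median or of vehicle wells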
Conditions: S. cerevisiae deletion strains, growth OD

Measured: normalized growth

C[C@@H]1CC[C@@]2(NC1)O[C@H]1C[C@H]3C4CC=C5C[C@@H](O)CC[C@]5(C)C4CC[C@]3(C)C1[C@@H]2C (some centres not stated)
0.0512 (active) and 1.05 (inactive): locus YHR030C, strain SLT2, stronger effect = lower value
inactive: locus YGL167C, strain pmr1, stronger effect = lower value 0.956 | locus YHR079C, strain IRE1, stronger effect = lower value 1.03 | locus YJR066W, strain TOR1, stronger effect = lower value 0.985 | locus YKL068W, stronger effect = lower value 1.01 | locus YKL085W, strain MDH1 (second series), stronger effect = lower value 0.942 | locus YKL085W, strain MDH1, stronger effect = lower value 0.942 | locus YLR113W, strain HOG1, stronger effect = lower value 1.04 | locus YNL183C, strain NPR1, stronger effect = lower value 0.989 | locus YOL012C, strain htz1 0.198 | locus YOR231W, strain MKK1, stronger effect = lower value 1.03 | locus YPL256C, strain CLN2, stronger effect = lower value 1.07 | locus YPR141C, strain kar3, stronger effect = lower value 1.06
0.0614 (active) and 1.03 (inactive): locus YJL095W, strain BCK1, stronger effect = lower value
active: locus YAL021C, strain ccr4, stronger effect = lower value 0.0884 | locus YAL026C, strain drs2, stronger effect = lower value 0.0686 | locus YAL030W, strain snc1, stronger effect = lower value 0.0727 | locus YBL061C, strain skt5, stronger effect = lower value 0.246 | locus YBR009C, strain hhf1, stronger effect = lower value 0.0752 | locus YBR021W, strain FUR4, stronger effect = lower value 0.566 | locus YBR023C, strain chs3, stronger effect = lower value 0.189 | locus YBR171W, strain sec66, stronger effect = lower value 0.0867 | locus YBR229C, strain ROT2, stronger effect = lower value 0.132 | locus YBR231C, strain swc5, stronger effect = lower value 0.147 | locus YBR279W, strain paf1, stronger effect = lower value 0.431 | locus YCL011C, strain gbp2, stronger effect = lower value 0.0674 | locus YCL016C, strain dcc1, stronger effect = lower value 0.155 | locus YCL029C, strain bik1, stronger effect = lower value 0.0831 | locus YCL061C, strain MRC1, stronger effect = lower value 0.0777 | locus YCL069W, strain vba3, stronger effect = lower value 0.067 | locus YCR088W, strain abp1, stronger effect = lower value 0.0699 | locus YDL005C, strain med2, stronger effect = lower value 0.0923 | locus YDL035C, strain GPR1, stronger effect = lower value 0.086 | locus YDL040C, strain nat1, stronger effect = lower value 0.495 | locus YDL074C, strain BRE1, stronger effect = lower value 0.188 | locus YDL101C, strain DUN1, stronger effect = lower value 0.0946 | locus YDL134C, strain PPH21, stronger effect = lower value 0.0628 | locus YDL185W, strain tfp1, stronger effect = lower value 0.673 | locus YDL192W, strain arf1, stronger effect = lower value 0.123 | locus YDR001C, strain nth1, stronger effect = lower value 0.0751 | locus YDR069C, strain doa4, stronger effect = lower value 0.255 | locus YDR101C, strain arx1, stronger effect = lower value 0.132 | locus YDR137W, strain rgp1, stronger effect = lower value 0.644 | locus YDR159W, strain sac3, stronger effect = lower value 0.155 | locus YDR162C, strain NBP2, stronger effect = lower value 0.0581 | locus YDR195W, strain ref2 0.153 | locus YDR297W, strain sur2, stronger effect = lower value 0.0933 | locus YDR318W, strain mcm21, stronger effect = lower value 0.0863 | locus YDR334W, strain swr1, stronger effect = lower value 0.075 | locus YDR335W, strain msn5, stronger effect = lower value 0.0693 | locus YDR388W, stronger effect = lower value 0.0688 | locus YDR392W, strain spt3, stronger effect = lower value 0.0901 | locus YDR502C, strain sam2, stronger effect = lower value 0.0995 | locus YEL003W, strain gim4, stronger effect = lower value 0.0687 | locus YEL037C, strain rad23, stronger effect = lower value 0.0666 | locus YEL061C, strain CIN8 (second series), stronger effect = lower value 0.0639 | locus YER015W, strain faa2, stronger effect = lower value 0.0893 | locus YER016W, strain bim1, stronger effect = lower value 0.306 | locus YER110C, stronger effect = lower value 0.116 | locus YER111C, strain swi4, stronger effect = lower value 0.0797 | locus YER155C, strain BEM2 (second series), stronger effect = lower value 0.106 | locus YER155C, strain BEM2, stronger effect = lower value 0.0845 | locus YER167W, strain BCK2, stronger effect = lower value 0.0646 | locus YFR010W, strain ubp6, stronger effect = lower value 0.0951 | locus YGL078C, strain dbp3, stronger effect = lower value 0.898 | locus YGL086W, strain mad1, stronger effect = lower value 0.0765 | locus YGL173C, strain kem1, stronger effect = lower value 0.474 | locus YGL227W, strain vid30, stronger effect = lower value 0.0779 | locus YGL240W, strain doc1, stronger effect = lower value 0.262 | locus YGL248W, strain PDE1, stronger effect = lower value 0.0583 | locus YGL253W, strain hxk2, stronger effect = lower value 0.0617 | locus YGR135W, strain pre9, stronger effect = lower value 0.0806 | locus YGR252W, strain gcn5, stronger effect = lower value 0.254 | locus YHR013C, strain ard1, stronger effect = lower value 0.131 | locus YHR027C, strain rpn1, stronger effect = lower value 0.157 | locus YHR079C, strain IRE1 (second series), stronger effect = lower value 0.107 | locus YHR094C, strain hxt1, stronger effect = lower value 0.0989 | locus YHR129C, strain ARP1, stronger effect = lower value 0.0688 | locus YHR142W, strain chs7, stronger effect = lower value 0.0769 | locus YHR200W, strain rpn10, stronger effect = lower value 0.103 | locus YIL066C, strain RNR3, stronger effect = lower value 0.0582 | locus YIL073C, strain SPO22, stronger effect = lower value 0.144 | locus YIL125W, strain kgd1, stronger effect = lower value 0.886 | locus YIR030C, strain dcg1, stronger effect = lower value 0.0978 | locus YJL092W, strain hpr5, stronger effect = lower value 0.0727 | locus YJL095W, strain BCK1 (second series), stronger effect = lower value 0.0644 | locus YJL115W, strain asf1, stronger effect = lower value 0.0841 | locus YJL129C, strain trk1, stronger effect = lower value 0.0945 | locus YJL134W, strain LCB3, stronger effect = lower value 0.0822 | locus YJL154C, strain vps35, stronger effect = lower value 0.0818 | locus YJL164C, strain tpk1, stronger effect = lower value 0.0731 | locus YJL166W, strain qcr8, stronger effect = lower value 0.0704 | locus YJL168C, strain set2, stronger effect = lower value 0.121 | locus YJL187C, strain SWE1 (second series), stronger effect = lower value 0.103 | locus YJR075W, strain HOC1, stronger effect = lower value 0.119 | locus YKL009W, strain mrt4, stronger effect = lower value 0.807 | locus YKL160W, strain elf1, stronger effect = lower value 0.12 | locus YKR001C, strain vps1, stronger effect = lower value 0.0859 | locus YKR026C, strain gcn3, stronger effect = lower value 0.0875 | locus YKR091W, strain srl3, stronger effect = lower value 0.109 | locus YLL001W, strain dnm1, stronger effect = lower value 0.074 | locus YLL026W, stronger effect = lower value 0.0713 | locus YLL041C, strain sdh2, stronger effect = lower value 0.075 | locus YLR027C, strain aat2, stronger effect = lower value 0.0705 | locus YLR039C, strain RIC1, stronger effect = lower value 0.33 | locus YLR058C, strain SHM2, stronger effect = lower value 0.0802 | locus YLR102C, strain apc9, stronger effect = lower value 0.088 | locus YLR221C, strain rsa3, stronger effect = lower value 0.0678 | locus YLR258W, strain gsy2, stronger effect = lower value 0.0842 | locus YLR262C, strain YPT6 (second series), stronger effect = lower value 0.341 | locus YLR268W, strain sec22, stronger effect = lower value 0.0987 | locus YLR320W, strain mms22, stronger effect = lower value 0.091 | locus YLR342W, strain FKS1 (second series), stronger effect = lower value 0.0987 | locus YLR342W, strain FKS1, stronger effect = lower value 0.0952 | locus YLR357W, strain rsc2, stronger effect = lower value 0.172 | locus YLR370C, strain arc18, stronger effect = lower value 0.066 | locus YLR371W, strain rom2, stronger effect = lower value 0.0867 | locus YLR384C, strain iki3, stronger effect = lower value 0.702 | locus YLR418C, strain cdc73, stronger effect = lower value 0.127 | locus YML016C, strain PPZ1, stronger effect = lower value 0.0701 | locus YML032C, strain rad52, stronger effect = lower value 0.112 | locus YML120C, strain ndi1, stronger effect = lower value 0.0773 | locus YML124C, strain tub3, stronger effect = lower value 0.0964 | locus YMR058W, strain fet3, stronger effect = lower value 0.0836 | locus YMR078C, strain ctf18, stronger effect = lower value 0.0876 | locus YMR125W, strain sto1, stronger effect = lower value 0.089 | locus YMR129W, stronger effect = lower value 0.0739 | locus YMR205C, strain PFK2, stronger effect = lower value 0.15 | locus YMR223W, strain ubp8, stronger effect = lower value 0.0986 | locus YMR231W, strain pep5, stronger effect = lower value 0.319 | locus YMR307W, strain GAS1, stronger effect = lower value 0.145 | locus YNL067W, strain RPL9B, stronger effect = lower value 0.132 | locus YNL071W, strain lat1, stronger effect = lower value 0.0643 | locus YNL209W, strain ssb2, stronger effect = lower value 0.19 | locus YNL233W, strain BNI4, stronger effect = lower value 0.0774 | locus YNL248C, strain rpa49, stronger effect = lower value 0.079 | locus YNL250W, strain rad50, stronger effect = lower value 0.889 | locus YNL271C, strain bni1, stronger effect = lower value 0.848 | locus YNL298W, strain CLA4, stronger effect = lower value 0.767 | locus YNL307C, strain MCK1, stronger effect = lower value 0.0706 | locus YNL322C, strain KRE1 (second series), stronger effect = lower value 0.0978 | locus YNR049C, strain mso1, stronger effect = lower value 0.0668 | locus YNR052C, strain pop2, stronger effect = lower value 0.282 | locus YOL147C, strain pex11, stronger effect = lower value 0.0757 | locus YOR001W, strain rrp6, stronger effect = lower value 0.083 | locus YOR061W, strain CKA2, stronger effect = lower value 0.0862 | locus YOR069W, strain VPS5, stronger effect = lower value 0.104 | locus YOR070C, strain gyp1, stronger effect = lower value 0.151 | locus YOR080W, strain dia2, stronger effect = lower value 0.277 | locus YOR083W, strain WHI5, stronger effect = lower value 0.134 | locus YOR106W, strain vam3, stronger effect = lower value 0.0987 | locus YOR136W, strain idh2, stronger effect = lower value 0.108 | locus YOR144C, strain elg1, stronger effect = lower value 0.0812 | locus YOR184W, strain ser1, stronger effect = lower value 0.0846 | locus YOR265W, strain rbl2, stronger effect = lower value 0.0812 | locus YOR270C, strain vph1, stronger effect = lower value 0.0993 | locus YOR290C, strain snf2, stronger effect = lower value 0.074 | locus YOR316C, strain cot1, stronger effect = lower value 0.0883 | locus YPL051W, strain arl3, stronger effect = lower value 0.436 | locus YPL055C, strain LGE1, stronger effect = lower value 0.137 | locus YPL078C, strain atp4, stronger effect = lower value 0.0699 | locus YPL106C, strain sse1, stronger effect = lower value 0.154 | locus YPL240C, strain hsp82, stronger effect = lower value 0.0838 | locus YPR119W, strain clb2, stronger effect = lower value 0.0943 | locus YPR163C, strain tif3, stronger effect = lower value 0.0947 | locus YPR167C, strain met16, stronger effect = lower value 0.0878 | strain wtn01, stronger effect = lower value 0.0815
